Molecules are shown by their SMILES. About 380 (27%) of roughly 1,400 compounds were called active. The list shows a part of the results. Unmarked numbers belong to inactive results.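 The calls were made as follows: active = mean inhibition above 50% across duplicate retests at 10 µM; inactive = the rest.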

A short description of this test: inhibition of NALP1/ASC/caspase-1 reporter signal in yeast, confirmation, NALP1 inhibitor project, S. cerevisiae, luminescence, single concentration (AID 488841).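 Also: plate controls were DMSO in galactose medium for no effect and cells in plain SD medium for full effect.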 The conditions noted are these: S. cerevisiae NALP1/ASC/Caspase-1 reporter, beta-gal luminescence; at 10 µM; stronger effect = higher value.
One may read the inhibition as the share of the control response that was lost under treatment. In the case of `COC(=O)c1cc(=O)n(-c2ccccc2)c(=Nc2ccccc2)s1`, the inhibition is 49.4%. The result for `CN1CCN(S(=O)(=O)c2ccc(NC(=S)NC(=O)C(C)(C)C)cc2)CC1` reads 26.6%. The result for `O=C(Nc1cccc(O)c1)c1cc(-c2ccco2)on1` reads 74.8% (active).

With `Cc1cc(C(=O)COC(=O)c2ccc[nH]c2=O)c(C)n1-c1ccc(F)cc1`, the inhibition was 39%. With `Cc1ccc2nc(N(CCCN(C)C)C(=O)c3sc4ccccc4c3Cl)sc2c1` the figure was 53.6% (active); with `COc1ccc(C(=O)O/N=C(\N)Cc2ccc(Cl)cc2Cl)cc1OC`, 40.5%.

Consider `CCN(CC)S(=O)(=O)c1ccc2oc(C(=O)NC3CCCc4ccccc43)c(C)c2c1` (stereo unspecified), for which the inhibition was 4.35%. With `Cc1cc(Cl)c(OCCCN2CCCCC2)c(Br)c1` the figure was 33.4%. With `N#CC1=C(N)Oc2n[nH]c(-c3cccs3)c2C1C1CCCCC1` (stereo unspecified) the figure was 35.7%.

On to `Cc1cc(C(=O)COC(=O)c2ccc[nH]c2=O)c(C)n1-c1ccccc1`, for which the inhibition was 58.6% (active). As for `CCCCCOc1ccc(Br)cc1/C(C)=N/NC1=NCCN1`, the inhibition is 51.2% (active).

For the molecule `COc1ccc(-c2nc(CCNC(=O)c3cccs3)cs2)cc1`, the inhibition was 41.9%.

For the molecule `CCN(CC)c1ccc(N=Cc2ccc([N+](=O)[O-])o2)cc1`, the inhibition was 64.2% (active).

Consider `CC(C)COC(=O)Nc1nnc(SCc2ccccc2F)s1`, for which the inhibition is 49.2%. For `O=C(Nc1ccon1)c1cc2ccccc2oc1=O`, the inhibition was 31.5%. The result for `COC(=O)/C(=N/Nc1ccc(C)cc1)N1CCCc2ccccc21` reads 32%; that for `Cc1ccc(C(=O)NCCc2cccc(Cl)c2)cc1[N+](=O)[O-]`, 53.2% (active). As for `CCOC(=O)C1=C(O)c2ccccc2C(=O)/C1=C\c1ccc(C)cc1`, the inhibition was 30.2%. The result for `O=[N+]([O-])c1cc(C(F)(F)F)ccc1NCCc1c[nH]c2ccc(O)cc12` reads 51.8% (active). The result for `CC(C)Cn1c(CN(Cc2ccccc2)Cc2ccccc2)nc2c1c(=O)n(C)c(=O)n2C` reads 35.5%. With `COc1ccc(/C=C2\SC(N3CCc4ccccc4C3)=NC2=O)cc1` the figure was 69.8% (active); with `Nc1c2c(nc3sc4c(c13)CCCCC4)CCCCC2`, 40.6%; with `O=S(=O)(CC(CN1CCCC1)N1CCCC1)c1ccc2ccccc2c1` (stereo unspecified), 21.4%. Consider `CCc1ccc(OCC(=O)Nc2ccc(CN3CCCCC3)cc2)cc1`, for which the inhibition was 48.2%. For the molecule `O=C1c2cccc(O)c2C(=O)c2c(O)cccc21`, the inhibition is 62.8% (active). The result for `COc1ccccc1OCC(=O)N/N=C/C=C/c1ccc([N+](=O)[O-])o1` reads 32.6%. With `O=C1CC(Sc2nnnn2-c2ccccc2)C(=O)N1c1cccc(Cl)c1` (stereo unspecified) the figure was 59.5% (active); with `CCC(C(=O)NCc1ccco1)N(C(=O)CNS(=O)(=O)c1ccccc1)c1ccc(OC)cc1` (stereo unspecified), 23.4%; with `CCOc1ccccc1NC(=O)/C=C/C(N)=O`, 59.6% (active). The result for `O=C(NN1C(=O)c2cc(Br)ccc2NC1c1cc(Br)cc(Br)c1O)c1ccncc1` (stereo unspecified) reads 64.8% (active); that for `Clc1ccc(Cn2c(/C=C/c3ccco3)nc3ccccc32)cc1`, 29.2%; that for `Cc1cc(C)c(S(=O)(=O)Nc2cc(SCC(=O)O)c(O)c3ccccc23)cc1C`, 22.2%. For `CCN1c2ccccc2-c2nc3ccccc3n2C1c1cccs1` (stereo unspecified), the inhibition is 32.9%. In the case of `Cc1cc(C(C)(C)C)cc(S(=O)(=O)Nc2ccc(O)c(C(=O)O)c2)c1C`, the inhibition was 24.9%.

As to `CCOc1ccc2nc(SC3CC(=O)N(c4cccc(OC)c4)C3=O)sc2c1` (stereo unspecified), the inhibition was 32.1%. With `N/C(Cc1ccc([N+](=O)[O-])cc1)=N\OC(=O)c1ccccc1Br` the figure was 55.1% (active); with `O=C(CN1CCc2ccccc2C1)NCc1ccco1`, 18.9%. The result for `O=C(Nc1cccc(F)c1)c1ccc(CSc2ccccc2)o1` reads 37.8%; that for `Cc1ncc(S(=O)(=O)c2ccccc2)c(-c2ccccc2Cl)n1`, 10.2%.

For the molecule `Cc1cccnc1NC(=O)c1ccccc1NC(=O)C(C)(C)C`, the inhibition is 36.7%. With `COc1ccc2c(c1)C1=NN(/C(C)=C/C(C)=O)C(c3cccc(F)c3)C1CC2` (stereo unspecified) the figure was 42.1%; with `COc1cc(C)ccc1OCCOCCOc1ccc([N+](=O)[O-])cc1`, 53.3% (active); with `Cc1ccc2c(Cl)c(C)c(N3CCCCC3)nc2n1`, 55.4% (active). For `COc1ccc(NC(=O)c2sc(N3CCOCC3)nc2-c2ccccc2)c(OC)c1`, the inhibition was 48.4%. The result for `Cc1ccc(CC(=O)Nc2ccccc2-c2ccccc2)cc1C` reads 35.9%. With `COC(=O)C1=C(C)NC(C)=C(C(=O)OC)C1c1ccc(OC(=O)c2oc3ccccc3c2C)c(OC)c1`, the inhibition was 10.6%. With `CCOC(=O)/C=C/C(=O)Nc1nccs1` the figure was 45.4%; with `CCCCN(C)CCC(=O)Nc1ccc(Cl)cc1`, 28.4%; with `O=C1CC(c2cccc(Cl)c2)CC(O)=C1C=Nc1cccc(Cl)c1` (stereo unspecified), 36.5%. With `O=C(CSCc1ccc(F)cc1)NCc1ccco1` the figure was 35.4%; with `COc1ccc(OCCCC(=O)NCC(C)C)cc1`, 32.4%; with `CN(C)c1ccc(NC(=O)COC(=O)c2cc(Cl)ccc2[N+](=O)[O-])cc1`, 62.9% (active). The result for `O=C(O)c1ccc(S(=O)(=O)/N=C2\C=C(Nc3ccccc3F)C(=O)c3ccccc32)cc1` reads 98.8% (active); that for `O=C1c2ccccc2-c2cccc(NS(=O)(=O)c3ccc(C(F)(F)F)cc3)c21`, 23.4%. Take `COC(=O)c1ccccc1NC(=O)CN1CCC(n2nnc3cc(F)ccc32)CC1`: the inhibition is 24.9%. Consider `Cc1cccc(Cn2c(C(C)(C)C)cc3cccnc32)c1`, for which the inhibition is 26%. The result for `CCOC(=O)Nc1ccc2c(C)cc(=O)oc2c1` reads 41.3%; that for `CC(=O)Nc1cccc(OCCCNC(=O)C2CCC2)c1`, 28.2%; that for `COn1c2c(c3c4nonc4ccc31)CCCC2`, 30.4%. With `O=C(Nc1cc(Cl)ccc1-n1cncn1)c1ccc([N+](=O)[O-])s1` the figure was 90.7% (active); with `Cc1cc(N/N=C/c2ccc(Cl)cc2)nc(NCc2ccccc2)n1`, 33.7%. The result for `O=C(O)/C=C/C(=O)OC1CC2CCC1C2` (stereo unspecified) reads 24.1%. Regarding `COc1cccc(/C=N/NC(=O)CNC(=O)C2COc3ccccc3O2)c1O` (stereo unspecified), the inhibition was 41%. Regarding `CCOc1cc(C(=O)OCC(=O)Nc2ncc(Cl)c(C)c2Cl)ccc1OCC(=O)N1CCOCC1`, the inhibition was 27.4%. As to `CC(C)CC(=O)/C(=C\c1ccc(Cl)cc1Cl)n1cncn1`, the inhibition was 100% (active). The result for `O=C(Cc1ccc(Cl)cc1)Oc1cccc2cccnc12` reads 27.7%. Turning to `CN1/C(=C\C(=O)c2cccs2)C(C)(C)c2ccccc21`, the inhibition is 35.5%. With `COc1cccc(C2c3c(-c4ccccc4O)n[nH]c3C(=O)N2Cc2ccco2)c1` (stereo unspecified) the figure was 29.4%; with `CCN(CC)S(=O)(=O)c1ccc2[nH]c(=O)cc(C(=O)Nc3ccc(C)c(S(=O)(=O)N(CC)CC)c3)c2c1`, 27.6%.

For `O=C(/C=C/c1cccc([N+](=O)[O-])c1)c1ccco1`, the inhibition is 38.9%. The result for `O=c1[nH][nH]c(-c2ccccc2O)c1C(C[N+](=O)[O-])c1ccc(Cl)cc1Cl` (stereo unspecified) reads 37.8%. `N/C(Cc1ccc(Cl)cc1)=N\OC(=O)C1CCCCC1`: the inhibition is 46.6%. Turning to `OCCCN=c1cc(-c2ccccc2)oc2ccc(Cl)cc12`, the inhibition is 43.6%. The result for `CCN1CCN(C(=O)N[C@@H](C(=O)N[C@@H]2C(=O)N3[C@@H]2SC(C)(C)[C@@H]3C(=O)O)c2ccccc2)C(=O)C1=O` reads 45.5%; that for `O=C1C=CC(=O)N1c1ccc(N2CCCCC2)cc1`, 70.8% (active); that for `Cc1ccc(N2C(=N)/C(=C3/Nc4ccccc4S3)C(c3ccccc3)C2=O)cc1` (stereo unspecified), 35.2%.

As to `CCOc1c(Cl)cc(CNCC(C)C)cc1OC`, the inhibition was 32.7%. With `COc1ccc(-c2nc3c(c(=O)[nH]c(=O)n3Cc3ccccc3)n2C)cc1`, the inhibition is 27.9%. As for `CC1CN(C(=O)Nc2ccc3c(c2)OCO3)CC(C)O1` (stereo unspecified), the inhibition is 30.4%. Consider `O=C(COC(=O)Cc1c(F)cccc1Cl)NCCC1=CCCCC1`, for which the inhibition is 37.5%. Consider `CCn1c(SCC(=O)Nc2ccc3c(c2)OCO3)nnc1-c1cnccn1`, for which the inhibition is 36.9%. With `O=[N+]([O-])c1ccc(/C=N/NS(=O)(=O)c2ccc(Cl)cc2)o1` the figure was 36.3%; with `O=C(NCc1cccs1)c1csc2ccccc12`, 51.3% (active).

As to `Oc1c(Cl)cc(Cl)c(Cl)c1Cc1c(O)c(Cl)cc(Cl)c1Cl`, the inhibition is 99.9% (active).

With `CCOC(=O)Nc1cccc(Nc2ccccc2)c1`, the inhibition was 52.2% (active). The result for `O=C(/C=C\Nc1cccc(F)c1)c1cccs1` reads 31.6%; that for `O=C(N/N=C\c1cccc([N+](=O)[O-])c1O)C1COc2ccccc2O1` (stereo unspecified), 56.7% (active); that for `O=C(O)C1(c2ccccc2)CCN(S(=O)(=O)c2ccc(Br)cc2)CC1`, 32.4%. The result for `COc1ccc(Cc2nnc(SC)[nH]c2=O)cc1` reads 22.6%. The result for `CCOC(=O)C1CCCCN1Cc1ccc(F)c(Br)c1` (stereo unspecified) reads 31.7%; that for `COC(=O)c1ccc(NC(=O)c2ccccc2N(C)S(=O)(=O)c2ccccc2)cc1`, 37%; that for `CCN(c1cccc(C)c1)S(=O)(=O)c1cccc(C(=O)O)c1`, 26.2%. For `Cc1cc(N/N=C/c2ccccc2Cl)nc(NCc2ccccc2)n1`, the inhibition was 43.6%. For the molecule `O=C(O)c1cccnc1C(=O)N1CCc2c([nH]c3ccccc23)C1C(F)(F)F` (stereo unspecified), the inhibition is 0.7%. Turning to `CCCc1cc(C(=O)Nc2cccc(Cl)c2)no1`, the inhibition is 67.2% (active). As to `Cn1c(=O)n(CCCOc2ccc(Cl)cc2)c2ccccc21`, the inhibition was 45.5%.

Take `O=C1CSC(=S)N1c1ccc(O)cc1`: the inhibition was 95.2% (active). With `Cc1ccc(S(=O)(=O)c2nc(Nc3ccccc3)sc2Cl)cc1` the figure was 55.3% (active).

On to `O=C1C=CC(=O)N1CCCCCCN1C(=O)C=CC1=O`, for which the inhibition is 73.3% (active). With `CC(C)NC(=O)c1ccc(COCC(F)(F)F)cc1` the figure was 41.5%.

With `CSc1ccc2c(c1)N(CCC1CCCCN1C)c1ccccc1S2` (stereo unspecified), the inhibition is 71.1% (active). For the molecule `O=C1C2C(C(=O)N1/N=C/c1cc(Br)cc([N+](=O)[O-])c1O)C1C=CC2C12CC2` (stereo unspecified), the inhibition is 59.4% (active). With `CNCc1ccccc1Sc1cc(O)ccc1O`, the inhibition is 26.8%.

Consider `COc1ccc(-c2[nH]ncc2CN2CCC(OCc3ccccn3)CC2)c(F)c1`, for which the inhibition was 23.8%.

With `Cc1ccc(C(=O)/C=C/c2cn(CC(O)CN3CCOCC3)c3ccccc23)cc1` (stereo unspecified), the inhibition is 39.7%.

As to `Cc1cc(Br)ccc1OCCCCN1CCC(C)CC1`, the inhibition is 52.2% (active). With `Fc1ccccc1-c1ccc(/C=N/Nc2nc3ccccc3[nH]2)o1` the figure was 60.4% (active). With `CN(C)/C=N/n1cnc2ccccc2c1=O` the figure was 23.6%. The result for `CCOC(=O)c1sc(=S)n(-c2ccc(OC)cc2)c1C` reads 38.4%; that for `Nc1nc2ccc(Oc3ccccc3)cc2s1`, 88.2% (active); that for `O=C(CCSCc1cccc(Cl)c1)NCCc1ccccc1`, 45.4%.

The record behind these values is PubChem BioAssay AID488841 (Sanford-Burnham Center for Chemical Genomics, 2010).
